Assay results reported in PubChem BioAssay (NCI).
Compounds without any hit were thinned out: in the full panel of roughly 83,000, 20% have a hit.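 Method: cells in 96-well plates; compound added at one concentration; 48 h incubation; percent growth measured; values under 10 scored active.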 The source made the active and inactive calls.

Each compound was assayed on HL-60(TB) leukemia (assay: NCI-60 one-dose screen, 48 h (100 = growth as untreated, 0 = no growth, -100 = all killed)). Conditions: 10 µM unless noted.
For `O=C(c1nc2ccccc2[nH]1)C1C(c2ccc([N+](=O)[O-])cc2)C2CC3CCCCC3N2[C@@]12C(=O)Nc1cc(Cl)ccc12` (stereo not given in full), the growth was 8.45% (active). With `O=C1Nc2ccc(Br)cc2C1=N/C=c1\[nH]c(=O)/c(=C/c2ccc(Cl)cc2)s1` the growth was 100% (inactive). In the case of `O=C1/C(=C/c2cn(-c3ccccc3)nc2-c2ccccc2)SC(=S)N1C1CCCCC1`, the growth is reported as 116% (inactive). `CN(C)c1ccc(-c2ccc3[nH]c(=O)nc(-c4ccccc4)c3c2)cn1` was tested, and the growth was 3.35% (active). In the case of `CC1=C(O)C(=O)C(C(C#N)(C#N)C(C#N)C#N)C1` (stereo not given), the growth is reported as 91.7% (inactive). With `CCCCCCOc1ccc(/C=N/Nc2cc(C)nc3ccc(Cl)cc23)cc1` the growth was 8.19% (active). In the case of `CC[N+](CCCCCCCCCC[N+](CC)(c1ccccn1)c1ccccn1)(c1ccccn1)c1ccccn1`, the growth is reported as -50.7% (active). In the case of `N#Cc1ccc(Oc2ccc3ccc(=O)oc3c2)cc1`, the growth is reported as 82.7% (inactive). For `CCCCCCCCCCCCCC(=O)C(C)N` (stereo not given), the growth was 14.6% (inactive). For `Nc1ccc2c(c1)c(N)nn2C(=O)Nc1ccc(Cc2ccccc2)cc1`, the growth was 16.4% (inactive). With `C=CCn1cc(-c2nc3ccccc3s2)c2cc(-c3ccc4c5c(cccc35)C(=O)N(CCO)C4=O)ccc21` the growth was 101% (inactive). In the case of `CCCCCCNC(=O)Oc1ccc(/C(=C(/CC)Cc2ccccc2)c2ccc(OCCCN(C)C)cc2)cc1`, the growth is reported as 64.2% (inactive). `CCN1C(=O)N(CC)C2C1NN=c1s/c(=C\c3ccc([N+](=O)[O-])cc3)c(=O)n12` (stereo not given) was tested, and the growth was -37.9% (active). `Cc1cc(Nc2nc(-c3ccc(F)cc3)nc3ccccc23)n[nH]1` was tested, and the growth was 39% (inactive). `Nc1ccc(C(=O)CSc2nc3ccccc3[nH]2)cc1` was tested, and the growth was 95.3% (inactive). `CC/C=C\C[C@H](O)C/C=C1/C(=O)C=C[C@@H]1C/C=C\CCCC(=O)NC` was tested, and the growth was -27.2% (active). In the case of `O=C(c1ccc(N2CCOCC2)cc1[N+](=O)[O-])N1CCOCC1`, the growth is reported as 133% (inactive). With `Cc1ccc(NC2=CC(=O)C(=O)c3ccccc32)cc1` the growth was 18.4% (inactive). With `CC1=NNC(=O)C1CCC(=O)N/N=C(\C)c1ccc2ccccc2c1` (stereo not given) the growth was 86.4% (inactive). With `CC(=O)c1ccc(C(C)(C)C)cc1` the growth was 100% (inactive). For `C=C(CC(=O)OC)C(C)=O`, the growth was 95.8% (inactive). In the case of `O=C1CC(c2nc3ccccc3[nH]2)CN1C1CCCCC1` (stereo not given), the growth is reported as 101% (inactive). `O=[N+]([O-])c1cc(NS(=O)(=O)c2ccccc2)ccc1NS(=O)(=O)c1ccccc1` was tested, and the growth was 113% (inactive). In the case of `O=S1(=O)OC(c2ccc(O)c(Cl)c2)(c2ccc(O)c(Cl)c2)c2ccccc21`, the growth is reported as 109% (inactive). For `CC(C)(CCN=C(N)Nc1ccccn1)c1ccc(C(F)(F)F)cc1`, the growth was -52.7% (active). With `CCOC(=O)C1=C(C(=O)c2ccccc2)C(c2cccc([N+](=O)[O-])c2)C(C(=O)c2ccccc2)=C(C(=O)OCC)N1` the growth was 66.8% (inactive). `COc1ccc(-c2nc3sc(-c4ccccc4)cn3n2)cc1` was tested, and the growth was 67.4% (inactive). For `COc1cc2c3c(c4c5ccccc5[nH]c4c2c(OC)c1OC)C(=O)N(CCN1CCCCC1)C3=O`, the growth was 63% (inactive). `COC(=O)/C=C1/SC(=Nc2cccc(Cl)c2)N(CCc2c[nH]c3ccc(O)cc23)C1=O` was tested, and the growth was -11.4% (active). `COc1ccc(C)cc1OC` was tested, and the growth was 94.3% (inactive). In the case of `O=[N+]([O-])c1cccc([I+]c2ccccc2)c1`, the growth is reported as 37.9% (inactive). `CCCCCC[C@@H](O)C/C=C\CCCCCCCC(=O)OCCOC` was tested, and the growth was 156% (inactive). `Cc1sc2nc(NCCN)[nH]c(=O)c2c1C` was tested, and the growth was 115% (inactive). `COc1ccc2c(c1)C(C)Cc1c(Cl)nc(C)nc1N2C` (stereo not given) was tested, and the growth was 11.3% (inactive). In the case of `C=C1C(=O)O[C@H]2[C@H]1CC/C(Cn1cc(CNC(=O)/C=C/c3c[nH]c4ccccc34)nn1)=C\CC[C@@]1(C)O[C@@H]21`, the growth is reported as 29.9% (inactive). With `COc1ccc(-c2nnc(SCC(=O)Nc3ccc(/C(C)=N\O)cc3)n2-c2ccccc2)cc1OC` the growth was 77.3% (inactive). In the case of `COc1cc(-c2cc(-c3ccc(Nc4ncnc5cc(Cl)ccc45)cc3)nc(N3CCN(C)CC3)n2)cc(OC)c1OC`, the growth is reported as 76.4% (inactive). With `O=C(/C=C/c1cccc(Oc2ccccc2)c1)c1ccc(Nc2nc(Nc3ccc(F)cc3)nc(Nc3ccc(Cl)cc3)n2)cc1` the growth was -38.2% (active). With `COc1ccc(-c2nc(N3CCN(C(=O)C4CCCCC4)CC3)c3c4c(sc3n2)CCCC4)cc1` the growth was 39% (inactive). `O=c1c2c3c(sc2n2c(-c4cn(-c5ccccc5)nc4-c4ccc(Cl)cc4)nnc2n1Cc1ccccc1)CCCC3` was tested, and the growth was 102% (inactive).
